Screening data deposited in PubChem by The Scripps Research Institute Molecular Screening Center.
Shown are actives, neighbours in structure and some others; about 3.5% of the full set was active somewhere.
GPR151 ag – activates the human receptor GPR151; Q8TDV0; PathHunter beta-arrestin GPR151 cells, luminescence; activation, % at 11.2 µM; hit rate 1% among 650,000; AID 1508602; in the data active = activation above about 4.9%;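 note: 0% = median of compound wells and 100% = cells with positive control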
TEAD-YAP block – TEAD-YAP interaction inhibition. HEK-TIYL cells, TEAD-Gal4/YAP UAS-luciferase luminescence. inhibition, % at 9.12 µM. hit rate 1.4% among 640,000. AID 1259422; in the data active = inhibition above about 32%;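 note: 0% = median of test compound wells and 100% = reference inhibitor wells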
FBW7 act – activators of human E3 ligase FBW7. AlphaScreen FBW7–phospho-cyclin E peptide binding, activator screen. AID 1259310. hit rate 0.13% among 650,000. normalized activity (activation), % at 26.1 µM; in the data active = normalized activity above about 1.9%;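 note: purified mutant Fbw7 with reduced substrate affinity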
MITF inh – blocks human microphthalmia-associated transcription factor | O75030 | AlphaScreen MITF homodimerization, bead proximity signal | inhibition, % at 2.6 µM | hit rate 0.91% among 650,000; in the data active = inhibition above about 50%;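 note: 0% = vehicle wells with protein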
Target sequence (O75030 whole entry, looked up): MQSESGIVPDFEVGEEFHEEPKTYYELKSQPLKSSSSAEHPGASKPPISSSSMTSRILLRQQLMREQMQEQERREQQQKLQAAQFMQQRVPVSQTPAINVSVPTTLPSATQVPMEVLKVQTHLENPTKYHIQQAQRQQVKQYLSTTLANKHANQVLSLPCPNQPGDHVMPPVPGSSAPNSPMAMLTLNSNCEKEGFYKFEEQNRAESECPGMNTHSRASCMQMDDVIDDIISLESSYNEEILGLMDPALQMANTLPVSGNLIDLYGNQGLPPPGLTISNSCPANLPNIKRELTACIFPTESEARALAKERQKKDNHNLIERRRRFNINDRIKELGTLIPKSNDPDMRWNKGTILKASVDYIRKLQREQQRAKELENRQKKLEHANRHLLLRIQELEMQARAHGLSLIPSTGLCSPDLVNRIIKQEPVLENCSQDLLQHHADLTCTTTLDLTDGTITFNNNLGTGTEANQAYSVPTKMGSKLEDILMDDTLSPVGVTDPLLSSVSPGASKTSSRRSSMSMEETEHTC
Starred values were filed as active, the others as inactive; . = not tested or not shown.

SMILES | GPR151 ag | TEAD-YAP block | FBW7 act | MITF inh
COc1ccccc1NC(=O)c1cnc(Nc2ccccc2OC)c2ccccc12 | 1 | 45* | 1 | -5
Nc1ccc(O)c2c1C(=O)c1c(cccc1[N+](=O)[O-])C2=O | 0 | 0 | -1 | 88*
CCOc1ccc2[nH]c(=O)c(CN(Cc3ccco3)C(=O)C(F)(F)F)cc2c1 | 3 | -6 | 0 | -4
O=C(CCCc1ccccc1)Nc1cc([N+](=O)[O-])ccc1F | 1 | 13 | 0 | -4
CC(C)N1CCc2c(sc(NC(=O)c3ccc(S(=O)(=O)N(C)c4ccccc4)cc3)c2C(N)=O)C1 | 0 | 1 | 0 | -3
COc1ccc(O)c(/C=N/Nc2ccccn2)c1 | 0 | -55 | 0 | 73*
c1cc2c(cc1-c1cnc3ccc(NC4CCOCC4)nn13)OCO2 | 0 | 54* | 0 | -28
CC(C)NC(=O)C(C)N1Cc2ccccc2C1=O (centres undefined) | 0 | 3 | 0 | -12
CC(C)n1cnc2c(NCc3nc4ccccc4[nH]3)nc(NCc3cccnc3)nc21 | -2 | 59* | 0 | 18
Nc1nc2ccccc2n1C(=O)c1ccc(F)cc1 | -5 | 52* | 0 | 1
CCn1c(=N)c(C(=O)NC2CCCC2)cc2c(=O)n3cccc(C)c3nc21 | 1 | 14 | 0 | 0
Cc1ccc(-c2n[nH]c3c2C(c2ccc(F)cc2)N(c2ccc(F)cc2)C3=O)cc1 (centres undefined) | -1 | 4 | 0 | -8
Cc1n[nH]c(C)c1CCC(=O)N/N=C\c1ccc(C(C)(C)C)cc1 | -1 | -21 | 0 | -12
CN(C)C(=O)C(=O)Nc1ccc(Cl)c(C(=O)N2CCC(Oc3ccc(F)cc3)CC2)c1 | 0 | 47* | 0 | 8
O=C(c1cc(COc2cccc3cnccc23)on1)N1CCN(C(=O)c2cccs2)CC1 | 3 | 43* | 0 | 0
O=c1c(CN2CCN(Cc3ccccc3)CC2)coc2ccccc12 | -2 | 67* | 0 | 43
CC(C)NS(=O)(=O)c1ccc(Cc2ccc(S(=O)(=O)NC(C)C)cc2)cc1 | 1 | 35* | 0 | 5
N#Cc1ccc(N2CCc3ccccc3C2)c([N+](=O)[O-])c1 | 0 | -5 | 0 | 1
CC(C)OC(=O)c1c(NC(=O)COc2ccccc2[N+](=O)[O-])sc2c1CCCC2 | 1 | -9 | 0 | 12
c1ccc(C2=NNC(=NC3CC3)SC2)cc1 | -10 | 80* | 0 | -7
COc1ccc(CCNC(=O)c2cnc(-c3ccc(OC)nc3)s2)cc1 | -3 | 9 | 0 | -4
CCCN(CCC)CCCNC(=O)C(=O)Nc1ccc(C(C)C)cc1 | -1 | -3 | 0 | -4
O=CN1CCN(C(=O)c2ccccc2Cl)CC1 | 1 | -3 | 0 | 10
C=COCCCCNC1=CC(=O)C(NCCCCOC=C)=CC1=O | 0 | -6 | 0 | -6
COCCCNC(=O)CN(c1cccc([N+](=O)[O-])c1)S(=O)(=O)c1ccccc1 | 2 | 2 | 0 | -9
SMILES | GPR151 ag | TEAD-YAP block | FBW7 act | MITF inh
CC1(C)C(=O)Nc2ccccc2N1C(=O)CCl | 0 | 48* | 0 | -8
O=C(Nc1ccccc1OC(F)F)c1ccc(F)cc1 | 1 | -18 | 0 | 7
CCCN(C)C(=O)c1c(SCC)nc2sccn2c1=O | -1 | -9 | 0 | -1
Cc1cc(C(=O)N/N=C/c2cccc(Br)c2)n[nH]1 | 0 | -27 | 0 | 8
Cc1cccc(-n2ncc3c(N4CCCC(C)C4)ncnc32)c1 (centres undefined) | -3 | 96* | 0 | -16
COCCN1C(=O)CC(NNC(=O)c2ccc(C)cc2)C1=O (centres undefined) | 1 | 12 | 0 | 0
COC(=O)CN1C(=O)S/C(=C/C=C/c2ccccc2[N+](=O)[O-])C1=O | -1 | 4 | 0 | 17
C[C@@H](c1ccccc1)n1c(=O)[nH]c2ncc(-c3ccc(C(=O)N4CCOCC4)cc3)nc21 | 1 | -8 | 2.0* | 12
Cc1cccc(N2CCN(C(=O)c3ccc4c(c3)NC(=O)CS4)CC2C)c1 (centres undefined) | 0 | 60* | 1 | 16
Cc1cccc(Nc2sc(C(=O)c3ccccc3)c(N)c2C(N)=O)c1 | -1 | 0 | 0 | -14
COc1ccc(NC(=O)c2cc(-c3ccncc3)nc3ccccc23)cc1 | 0 | 40* | 0 | -2
COc1ccc2c(c1)CC(c1nc(Nc3ccncc3)c3ccccc3n1)CO2 (centres undefined) | 0 | -2 | 0 | 23
N#CC1=C(SCC(=O)Nc2ccc(Cl)c(Cl)c2)NC(=O)CC1c1cccs1 (centres undefined) | 1 | 59* | 0 | 50
O=C1c2c(O)ccc(O)c2C(=O)c2c(O)ccc(O)c21 | 3 | 14 | 0 | 43
Cc1cc(F)c(F)cc1C(=O)N1CCN(c2cc(C)c([N+](=O)[O-])cc2F)CC1 | 1 | -7 | 0 | 6
Cc1ccc(/C=C2/SC(=S)N(C(CCC(=O)O)C(=O)O)C2=O)o1 (centres undefined) | 1 | -8 | -2 | 55*
c1ccc(C2(c3ccccc3)NCCO2)cc1 | 2 | 12 | 0 | 3
CSc1ccc(NC(=O)NCCN2CCN(c3cccc(Cl)c3)CC2)cc1 | 0 | 3 | 4.4* | -13
C=CCn1c(C)cc(C2=NNC(=Nc3ccccc3OC)SC2)c1C | 1 | 72* | 0 | -12
COc1cc2sc(=NC(=O)c3ccc([N+](=O)[O-])cc3)n(C)c2cc1OC | -2 | 6 | 1 | -4
CCOC(=O)c1[nH]c(/C=N/NC(=O)c2ccncc2)c(C(=O)OCC)c1C | 0 | 60* | 0 | -15
CC(=O)c1c(C)[nH]c(C(=O)COC(=O)c2c(C)nn(-c3ccccc3)c2C)c1C | 3 | 49* | 0 | 22
CC1CCC(C(C)C)C(OC(=O)Cn2c(-c3ccc(Cl)cc3)[n+](C)c3ccccc32)C1 (centres undefined) | 4 | 45* | 0 | -3
COc1cc(CN2CCN(c3ccc([N+](=O)[O-])cc3)CC2)cc([N+](=O)[O-])c1O | 1 | 0 | 0 | 33
CCOC(=O)CCCNC(=O)COC(=O)CNC(=O)c1ccc(F)cc1 | 2 | 4 | 0 | 3
SMILES | GPR151 ag | TEAD-YAP block | FBW7 act | MITF inh
COc1ccc(N(C)C2=NS(=O)(=O)c3ccccc32)cc1 | 0 | 45* | 0 | 4
CN1CCN(CCC(=O)N/N=C/c2ccc(O)cc2O)CC1 | 0 | 1 | 0 | -77
CN(C)CCCSC(=N)N | 0 | . | 0 | 11
CCCCNC(=O)CCS(=O)(=O)c1ccc2c(c1)n(C)c(=O)c(=O)n2C | 0 | 4 | 0 | 7
COCCn1c(C)cc(C(=O)CSc2nnc3ccccn23)c1C | -6 | 55* | 0 | -6
CC(=O)Nc1ccc(NC(=O)c2cccc(N3CCN(c4ccccn4)CC3)n2)cc1 | 1 | 36* | 0 | -10
CCCc1ccc(-c2ccc(C(=O)Nc3nc4ccccc4s3)cc2)nc1 | 1 | 7 | 0 | 8
